Screening data as filed in PubChem.
Casp7 inh: caspase-7 (human) inhibition, allosteric or competitive; P55210; recombinant caspase-7, Ac-DEVD-AFC fluorescence rate; Potency, µM (series often up to 57.5 µM), without a hit: top-dose activity change, negative = inhibition, hits mostly inhibitors; 75,000 tested, 0.02% active; AID 889; active = well fitted inhibition curve with a large enough effect in the main read-out, with a control signal flat, not every such curve was filed as active; inconclusive = small, poorly fitted or top-dose-only effect, or a change in a side signal; note: % of control where 0% means no effect
Hsp90 Hop PPI: changes Hsp90-Hop TPR2A binding signal, up or down. AlphaScreen TPR2A-His6 binding biotin-Hsp90 C-terminal peptide. Potency, µM (top dose mostly 57 µM), inactives show at the highest dose activity change, negative = inhibition. 71,000 tested, 0.44% active; active = well fitted curve in either direction with a large enough effect; inconclusive = small, poorly fitted or top-dose-only effect, or another doubt; note: % is set by controls: 0 for no effect and ±100 for the full control effect
15-hLO inh: inhibitors of human 15-lipoxygenase (ALOX15); P16050; purified 15hLO-1, xylenol orange hydroperoxide absorbance; Potency, µM (highest dose often 57.1 µM), inactives show top-dose activity change, negative = inhibition, hits mostly inhibitors; 74,000 tested, 1.4% active; AID 887; note: % is set by controls: 0 for no effect and ±100 for the full control effect; nearly all actives have a fitted effect of over 55% in size
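Compounds were preincubated 15 min at room temperature with 40 nM purified human enzyme (25 mM Hepes pH 7.5, 0.01% Triton X-100); 50 uM arachidonic acid reacted 6 min. Fe-xylenol orange detection, 30 min, absorbance ratio 573/405 nm.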
Caspase-1 inhib: allosteric or competitive inhibitors of human caspase-1. AID 900. P29466. Potency, µM (top dose mostly 57.5 µM), for the others: at the top dose activity change, negative = inhibition, hits mostly inhibitors. Caspase-1 enzyme, Ac-WEHD-AFC fluorogenic rate. 75,000 tested, 0.03% active;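 note: plate controls were vehicle for no effect and no substrate for full effect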
Tau fil binding: tau filament binding; P10636; recombinant tau filaments, thioflavin S fluorescence, 15 h; filaments grown with octadecylsulfate alongside compound; Potency, µM (series often up to 57.1 µM), inactives show at the highest dose activity change, negative = inhibition; 71,000 tested, 2% active; AID 596;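 note: % is set by controls: 0 for no effect and ±100 for the full control effect; actives lower thioflavin S fluorescence by blocking filaments or displacing dye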
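Tau 2 uM in ThS buffer dispensed; compound added; 60 uM ODS added (finals 1 uM tau, 30 uM ODS); 15 h 37 C; fluor ex450/em510.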
ALOX15B inhib: inhibitors of human 15-lipoxygenase 2 (ALOX15B); purified 15hLO-2, xylenol orange hydroperoxide absorbance; Potency, µM (top dose mostly 57.1 µM), without a hit: at the top dose activity change, negative = inhibition, usual class: inhibitors; 110,000 tested, 0.56% active; AID 881; note: % is set by controls: 0 for no effect and ±100 for the full control effect; nearly all actives have a fitted effect of over 60% in size
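Purified human 15hLO-2 (50 nM final) preincubated with compounds 15 min at room temperature in 25 mM Hepes pH 7.5, 0.01% Triton X-100, then 45 uM arachidonic acid added for 90 min; hydroperoxide detected via ferrous/xylenol orange, 573/405 nm absorbance ratio.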
* hit, by the source's call; ? = inconclusive; . = no result given; ! = not confirmed by another sample; [ ] = another dose, or the depositor's remark. An excerpt weighted towards active compounds, which were near 2.4% of everything screened. Unless noted, calls come from the whole dose curve; as a rule, active = well fitted curve in the direction sought with a large enough effect; inconclusive = small, poorly fitted or top-dose-only effect, or another doubt; inactive = no such curve, though single readings can be large; an effect the other way counts as inactive or inconclusive. Potency is the fitted concentration of half-maximal effect.

SMILES	Casp7 inh	Hsp90 Hop PPI	15-hLO inh	Caspase-1 inhib	Tau fil binding	ALOX15B inhib
Cc1cc(NO)nc(-c2ccc(Br)cc2)n1	0%	-3%	16µM*	0%	-10%	?
CC(=O)N1CCC2(CCCN(c3ccncc3)C2)CC1	-1%	2%	-4%	-1%	-6%	-21%
COc1ccc(CCNc2nc(-c3sc(N)nc3C)cs2)cc1OC	-4%	-29%	-9%	-5%	16µM*	27%
CN(C)C(=O)Cn1c(SCC(=O)N2CCCc3ccccc32)nc2ccccc21	0%	-2%	-29%	0%	14%	4%
COCCCCC(=NOCCN)c1ccc(C(F)(F)F)cc1	0%	-3%	-3%[25.6 µM]	1%	32µM*!	40%
CN(C(=O)c1cc2nc(-c3ccco3)cc(C(F)(F)F)n2n1)C1CCCCC1	-11%	.	10µM*	-6%	.	-5%
COCc1ccc(O)c2ncccc12	.	.	.	.	.	20%
COc1ccc(NCc2nnc(SCC(=O)Nc3cc(C(F)(F)F)ccc3Cl)o2)cc1	-5%	?	-16%	-4%	20µM*	-24%
O=c1cnc2cnc(Oc3cccc(Cl)c3)nc2n1Cc1ccc(F)cc1	-12%	-3%	-23%	-8%	16µM*	-15%
NC(=O)c1cc(-c2ccccc2)sc1NC(=O)Cc1ccc(S(=O)(=O)N2CCOCC2)s1	-5%	-14%	-9%	-6%	7.9µM*	-10%
O=c1ccc2c(o1)/C(=C/C=C(Cl)Cl)CCC2	?	5%[11 µM]	?	.	2µM*	-1%
CC(C)n1c(=N)c(C(=O)NCCc2ccccc2)cc2c(=O)n3ccccc3nc21	?	2%	-11%	.	3.2µM*	-8%
O=C(O)CSc1nnc(-c2ccc(S(=O)(=O)N3CCCC3)cc2)n1Cc1ccco1	2%	1%	5%	1%	9%	-1%
CN(CCOc1ccc(C[C@H](Nc2ccccc2C(=O)c2ccccc2)C(=O)O)cc1)c1ccccn1	-15%	-9%	5%	-4%	40µM*!	-28%
O=C1c2ccccc2C(=O)N1Cc1nc2ccccc2o1	-5%	-1%	6%	0%	1%	-6%
COc1ccc(NCc2nnc(SCC(=O)Nc3cc(C)cc(C)c3)o2)cc1	0%	5%	1%	1%	-9%	-6%
C=CCn1c(CC#N)nnc1N1CCOCC1	-2%	-11%	11%	1%	-3%	-8%
CN=C1SC(CC(=O)Nc2ccc(N3CCOCC3)cc2)C(=O)N1C (stereo not drawn)	-1%	-4%	2%	-1%	-11%	-4%
COCCn1c(=O)c(-c2cc(F)cc(F)c2)nc2cnc(Oc3ccc(OC)cc3)nc21	?	-5%	-11%	?	16µM*	-2%
CCOc1cc(N2CCOCC2)c(OCC)cc1NC(=O)c1cc(-c2ccco2)nc2ccccc12	-2%	-17%	-24%	-2%	10µM*	?
N#Cc1c(/N=C/c2cccs2)sc2c1CCC2	-12%	-9%	-17%	-9%	16µM*	-6%
Cc1ccc(Oc2ccc(NC(=O)c3ccco3)cc2)cc1	-4%	27%	?	-3%	-14%	16%
CCc1ccc(Nc2cc(C(=O)NCCCN3CCOCC3)c3ccccc3n2)cc1	.	.	.	.	.	30%
Cc1ccc(Nc2nc(C(=O)N3CCC(C(=O)N4CCN(C)CC4)CC3)cs2)cc1	-1%	-5%	-6%	1%	-3%	3%
COc1ccc(N2C(=O)CC(N3CCN(c4nc5ccccc5s4)CC3)C2=O)cc1 (stereo not drawn)	-3%	-8%	-4%	-1%	9%	.
SMILES	Casp7 inh	Hsp90 Hop PPI	15-hLO inh	Caspase-1 inhib	Tau fil binding	ALOX15B inhib
CC(=O)c1ccc(NC(=O)c2noc3c2CCCCC3)cc1	-1%	-1%	0%	1%	34%	-1%
COc1cc(OC)c2c(=O)c(-c3ccc4c(c3)OCO4)coc2c1	2%	.	1%	-2%	.	3%
O=C(Nc1cccs1)Nc1ccccc1Cl	-12%	-11%	13µM*	-5%	25µM*	?
COC(=O)c1ccc2c(c1)C(C)(C)C(/C=C/c1ccc(O)cc1)=[N+]2C	.	.	.	.	.	-16%[11.4 µM]
CCOC(=O)c1c(C)oc2ccc(NS(=O)(=O)c3ccc4c5c(cccc35)C(=O)N4)cc12	-17%	-3%	?	-16%	7.9µM*	.
Cc1ccc(-c2nc3cnccn3c2Nc2ccc3c(c2)OCCO3)o1	-1%	-14%	25µM*	4%	-8%	-29%
Cn1nc(C(F)(F)F)c(/C=N/OC(=O)c2ccc(Cl)cc2)c1Cl	.	.	.	.	.	7%
O=C(Nc1ccc2c(c1)OCO2)N1CCN(C/C=C/c2ccccc2)CC1	-2%	?	32µM*	-7%	-25%	17%
COc1ccc2nc(C)cc(Nc3ccc(N4CCOCC4)cc3)c2c1	-1%	-12%	-7%	-3%	5µM*	18%
O=S(=O)(O)c1cc(N=C=S)ccc1/C=C/c1ccc(N=C=S)cc1S(=O)(=O)O	0%	.	-11%	-1%	.	-11%
O=C(COc1ccccc1Cl)N1CCN(c2ccc([N+](=O)[O-])c(N3CCCCC3)c2)CC1	.	.	.	.	.	-27%
CC(=O)Nc1ccc(N/C=C/C(=O)c2ccco2)cc1	-13%	-6%	-10%	-14%	0%	1%
COc1ccc(Cl)cc1NC(=O)CN(c1ccccc1)S(=O)(=O)N(C)C	-1%	5%	-1%	-1%	-1%	7%
O=C(Nc1ccccc1N1CCCC1)c1ccc2c(c1)OCO2	-1%	-4%	?	-2%	-1%	3%
Cc1onc(-c2c(Cl)cccc2Cl)c1C(=O)Nc1ccc2c(c1)OCO2	-2%	-4%	0%	2%	3.2µM*	1%
CC1(C)N=C(N)N=C(N)N1c1ccc(F)cc1F	.	.	.	.	.	5%
O=C(Nc1ccc(Cl)cc1)Nc1nc(-c2sccc2Br)cs1	.	.	.	.	.	-6%
CCN(CC)CCNc1ccc(CO)c2sc3ccccc3c(=O)c12	-1%	-8%[26 µM]	-3%	-3%	4µM*	29%
Cc1[nH][nH]c(=O)c1C(c1ccc(-c2ccc(Cl)cc2Cl)o1)c1c(C)[nH][nH]c1=O	.	.	.	.	.	5%
CN(C)c1ccc(-c2nc(Nc3ccncc3)c3ccccc3n2)cc1	-20%	0%	-25%	-12%	10µM*	15%
O=S(=O)(Nc1ccc(S(=O)(=O)N2CCOCC2)cc1)c1ccccc1	1%	.	5%	-3%	.	-8%
Oc1c(CN2CCCCC2)cc(Br)c2cccnc12	0%	3.2µM*	41%	-1%	-28%	7%
